Records with an inconclusive call do not appear. Unmarked numbers belong to inactive results. The source made the active and inactive calls. The call rests on the fitted dose curve; in most records, active means well fitted cell-killing curve with a large enough effect; inconclusive means small, poorly fitted or top-dose-only effect, or effect the other way; inactive means no such curve, though single readings can be large or run the other way.

This passage reports Potency and activity change, negative = viability loss results from PubChem BioAssay AID1345085 (National Center for Advancing Translational Sciences (NCATS), 2018).
On the % scale 0 is the no-effect control and ±100 the full control effect; potency means the concentration at half of the fitted maximal effect.

The subject of this experiment is SW626. Briefly: Confirmatory qHTS for gynecologic anti-cancer compounds from libraries of approved drugs and bioactive compounds. Further: nearly all actives have a fitted effect of over 55% in size. The note with it: gynecologic cancer cell panel viability, ATPlite luminescence, 48 h; series mostly up to 57.6 µM. The source says:
National Center for Advancing Translational Sciences [NCATS] Assay Overview: Chemotherapeutic drug responses vary from cancer to cancer and from patient to patient. These variations could be caused by a number of factors including patient genomic background, tumor mutations, tumor heterogeneity, and aspects of drug treatment. Chemotherapeutic drug resistance is also a common issue and can lead to ineffective treatment and patient death. Here we have profiled the cell killing effects of thousands of compounds to characterize the responses in three gynecological cancers, identify cancer-selective compounds, and understand the diversity of responses to these compounds from pan-cancer suppressors to single cell line selective compounds. In this assay, we screened a 7,914 compound drug library that included approved drug and bioactive compounds in six ovarian, three cervical, and two placental cancer cell lines using the ATPlite assay for cell viability. ATPlite is a luminescence based assay reliant on the conversion of a luciferase substrate to light in the presence of ATP. As a cytotoxic compound will suppress growth and decrease the number of cells, the concentration of ATP will decrease, and less light signal will be detected in the well. Hits were selected from the primary screen for follow-up confirmation. For the confirmation screens, the ovarian cancer cell lines included CAOV-3, SK-OV-3, SW 626, ES-2, PA-1, and TOV-21G. The cervical cancer cell lines included HeLa, Ca Ski, and C-33 A. The placental cancer cell lines included JEG-3 and JAR. HEK 293T cells were used as the control cell line to determine the selectivity index. The ATPlite assay was used to determine the IC50 values.
Assay Protocol Summary: 1,000 cells in 4 uL of media were dispensed into white, solid bottom 1536-well plates using a Multidrop Combi (Thermo Scientific). The Assay plates were incubated for 16 hours at 37 C with 5% CO2 in assay plates, followed by the addition of 23 nL of DMSO or drug dissolved in DMSO. . Each compound was assayed in 11 concentrations (1:3 dilution) from 57.5 uM to 0.977 nM, using the automated Wako 1536 Pin Tool workstation and incubated at 37 C with 5% CO2 48 hours. 4 uL of ATPlite, the ATP monitoring reagent, was then added to the each well of the assay plates using the Multidrop Combi reagent dispenser followed by incubation for 15 minutes at room temperature. The resulting luminescence was measured using the ViewLux plate reader.
In general terms: qHTS replaces the single test concentration by a dilution series.
On to `O=C(Nc1cccnc1)N1CCC(Cc2cccc(Oc3ccc(C(F)(F)F)cn3)c2)CC1`, for which the Potency entry is “inactive”.

With `CC(C)c1nn(-c2c(Cl)cccc2Cl)c2nc(Cc3ccc(OCCO)cc3)[nH]c(=O)c12`, the Potency result is “inactive”.

Take `Cc1ccc(C(=O)N(CCCN)C(c2oc3cc(Cl)ccc3c(=O)c2Cc2ccccc2)C(C)C)cc1` (stereo not given): the Potency was 24.3 µM (active).

Take `CCCCN(CCCC)C(=O)CN1C[C@H](c2ccc3c(c2)OCO3)[C@@H](C(=O)O)[C@@H]1c1ccc(OC)cc1`: the Potency result was “inactive”.

As to `CC(=O)OC12COC1CC(O)C1(C)C(=O)C(O)C3=C(C)C(OC(=O)C(O)C(NC(=O)OC(C)(C)C)c4ccccc4)CC(O)(C(OC(=O)c4ccccc4)C21)C3(C)C` (stereo not given), the Potency result is “inactive”.

`COc1ccc(OC)c(-c2nnc3ccc(-c4ccc(OC)c(O[C@@H]5CCOC5)c4)nn23)c1`: the Potency was 8.63 µM (active).

Consider `COc1ccccc1N1CCN(CC(O)COc2cccc3ccccc23)CC1` (stereo not given), for which the Potency result was “inactive”.

As for `C[C@]12CCC(=O)C=C1CC[C@@H]1[C@@H]2[C@@H](O)C[C@@]2(C)[C@H]1CC[C@]2(O)C(=O)CO`, the Potency result was “inactive”.

As for `CC[C@@]1(O)C(=O)OCc2c1cc1n(c2=O)Cc2cc3cc(O)ccc3nc2-1`, the Potency was 0.217 µM (active).

With `CCN(CC)CCOc1ccc(/C(=C(\Cl)c2ccccc2)c2ccccc2)cc1`, the Potency was 89.1 µM (active).

Turning to `CNc1nc(Nc2ccc(C(=O)N3CCOCC3)cc2OC)ncc1Cl`, the Potency result is “inactive”.

As to `Cc1cc(C(=O)N2CCN(c3cccc(Cl)c3)CC2)n(-c2ccccc2)n1`, the Potency result is “inactive”.

For the compound `CCN(CC)CCNC(=O)c1c(C)[nH]c(/C=C2\C(=O)Nc3ccc(F)cc32)c1C`, the Potency is 22.4 µM (active).

For `Cc1cnc(CNC(=O)c2c(=O)c3ccc(N4CCCN(C)CC4)nc3n3c2sc2ccccc23)cn1`, the activity change, negative = viability loss is -6.28% [at 10.7 µM].

`O=c1c2ccccc2nc2n1CCc1c-2[nH]c2ccccc12`: the Potency entry was “inactive”.

Consider `CN(NC(=O)CC(=O)NN(C)C(=S)c1ccccc1)C(=S)c1ccccc1`, for which the Potency is 0.0968 µM (active).

With `CC(C)Oc1ccc(C(=O)NC(CNC(=O)CN(C)C)Cc2ccc(-c3cn4cccc(C(C)O)c4n3)cc2)cc1Cl` (stereo not given), the Potency result was “inactive”.

Consider `Cc1ccc(C(=O)Nc2ccc(CN3CCN(C)CC3)c(C(F)(F)F)c2)cc1C#Cc1cnc2cccnn12`, for which the Potency is 21.7 µM (active).

Consider `CNC(=O)c1ccccc1Sc1ccc2c(/C=C/c3ccccn3)n[nH]c2c1`, for which the Potency was 21.7 µM (active).

In the case of `CN(C)C(CCOc1cccc2ccccc12)c1ccccc1` (stereo not given), the Potency result was “inactive”.

Consider `Cn1c(=O)c(F)c(Nc2ccc(I)cc2F)c2c(=O)n(CC(O)CO)cnc21` (stereo not given), for which the Potency was 0.0544 µM (active).

On to `O=C(c1ccc(F)c(F)c1Nc1ccc(I)cc1F)N1CC(O)([C@@H]2CCCCN2)C1`, for which the Potency was 9.68 µM (active).

For `CCC1C(=O)N(C)c2cnc(Nc3ccc(C(=O)NC4CCC(N5CCN(CC6CC6)CC5)CC4)cc3OC)nc2N1C(C)C` (stereo not given), the Potency is 7.69 µM (active).

As to `Nc1ncn([C@@H]2O[C@H](CO)[C@@H](O)[C@H]2O)c(=O)n1`, the Potency result was “inactive”.

Take `CC(C)(C(=O)NCC(F)(F)C(F)(F)F)C(=O)NC1C(=O)Nc2ccccc2-c2ccccc21` (stereo not given): the Potency entry was “inactive”.

On to `CN(C)C1CCN(C(=O)c2ccc(NC(=O)Nc3nc(N4CCOCC4)nc(N4CCOCC4)n3)cc2)CC1`, for which the Potency was 0.685 µM (active).

Consider `Cc1cnc(Nc2cccc(CN3CCOCC3)c2)nc1Nc1cccc(S(=O)(=O)NC(C)(C)C)c1`, for which the Potency was 24.3 µM (active).

With `N=C(N)c1ccc(OCCCCCOc2ccc(C(=N)N)cc2)cc1`, the Potency result is “inactive”.

For `O=C1c2c(O)ccc(O)c2C(=O)c2c(NCCNCCO)ccc(NCCNCCO)c21`, the Potency is 6.85 µM (active).

In the case of `Cc1cc(Nc2nc(N[C@@H](C)c3ccc(F)cc3)c(C#N)cc2F)n[nH]1`, the Potency was 5.44 µM (active).

On to `Cc1nc(NC(=O)N2CCCC2C(N)=O)sc1-c1csc(C(C)(C)C)n1` (stereo not given), for which the Potency entry was “inactive”.

For `CC(C)C[C@H](NC(=O)[C@H](CCc1ccccc1)NC(=O)CN1CCOCC1)C(=O)N[C@@H](Cc1ccccc1)C(=O)N[C@@H](CC(C)C)C(=O)[C@@]1(C)CO1`, the Potency is 1.09 µM (active).

`CCCCc1oc2ccccc2c1C(=O)c1cc(I)c(OCCN(CC)CC)c(I)c1`: the Potency was 79.4 µM (active).

`CC(C)n1c(/C=C/[C@@H](O)C[C@@H](O)CC(=O)O)c(-c2ccc(F)cc2)c2ccccc21`: the Potency is 1.37 µM (active).

For the compound `O=C(CCCCCCNC(=O)c1cnc(N(c2ccccc2)c2ccccc2)nc1)NO`, the Potency was 7.69 µM (active).

For the compound `CCCCc1nc2cc(/C=C/C(=O)NO)ccc2n1CCN(CC)CC`, the Potency is 0.769 µM (active).

With `Cc1c(C)n(Cc2ccc(-c3ccccc3C(=O)O)cc2)c2ccc(C(=O)N[C@@H](C)c3ccc([N+](=O)[O-])cc3)cc12`, the Potency entry was “inactive”.

Regarding `CC(C)C[C@H](NC(=O)[C@@H](NC(=O)c1cccc(-c2ccccc2)n1)[C@@H](C)O)B(O)O`, the Potency is 0.0385 µM (active).

With `O=c1[nH]c(=O)n([C@H]2C[C@H](O)[C@@H](CO)O2)cc1F`, the Potency entry was “inactive”.

On to `CN(C)C/C=C/C(=O)Nc1cc2c(Nc3ccc(F)c(Cl)c3)ncnc2cc1OC1CCOC1` (stereo not given), for which the Potency was 27.3 µM (active).
